We go through five compounds from PubChem BioAssay AID2116 (The Scripps Research Institute Molecular Screening Center, 2009).

The structures appear in SMILES notation. Activity calls are given as the source filed them. How the calls were made is not given here.

This assay deals with Mucolipin-3 (Homo sapiens) (UniProt Q8TDD5). As to the kind of experiment: TRPML3 and TRPML2 channel agonists, cell-based, patch clamp, Fura-2 profiling panel (AID 2116). As to conditions: HEK293 cells expressing TRPML3-YFP, TRPML3 Fura-2 Imaging; Fura-2 340/380 ratio change, at 10 µM, stronger effect = higher value. A general note: Patch clamp records ionic current or voltage across a cell membrane.
Sequence of Mucolipin-3 (Homo sapiens) (Q8TDD5 whole entry, looked up): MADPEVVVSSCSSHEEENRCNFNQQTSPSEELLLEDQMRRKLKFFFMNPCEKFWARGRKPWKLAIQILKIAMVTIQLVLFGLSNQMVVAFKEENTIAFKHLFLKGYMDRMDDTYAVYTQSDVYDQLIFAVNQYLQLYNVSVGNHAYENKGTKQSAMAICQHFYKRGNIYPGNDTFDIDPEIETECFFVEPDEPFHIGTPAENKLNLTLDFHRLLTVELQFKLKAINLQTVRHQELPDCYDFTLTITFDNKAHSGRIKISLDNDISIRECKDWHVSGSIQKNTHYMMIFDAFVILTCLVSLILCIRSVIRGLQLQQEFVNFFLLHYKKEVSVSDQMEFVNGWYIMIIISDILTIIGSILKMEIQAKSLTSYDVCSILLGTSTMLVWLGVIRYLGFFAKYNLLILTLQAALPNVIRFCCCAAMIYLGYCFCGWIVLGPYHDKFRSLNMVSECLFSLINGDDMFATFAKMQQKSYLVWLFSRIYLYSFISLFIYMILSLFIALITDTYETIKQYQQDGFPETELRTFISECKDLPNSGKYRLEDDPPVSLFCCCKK

In the case of `Cc1ccc(S(=O)(=O)Nc2ccccc2-c2ccccc2)cc1`, the delta F ratio was found to be 0.51 and the outcome is “active; no effect on six other TRP channels”.
As to `O=S(=O)(NC1CCCCC1N1CCOCC1)c1ccc(Cl)cc1` (stereo not given), the delta F ratio was determined as 1.38 and the outcome was “active; no effect on six other TRP channels”.
Turning to `Cc1ccc(N2CCN(S(=O)(=O)N3CCCCC3)CC2)c(C)c1`, the delta F ratio is 0.99 and the outcome is “active; no effect on six other TRP channels”.
For `O=S(=O)(Nc1ccccc1N1CCOCC1)c1ccc(Cl)s1` the same measures were 0.93 and “active; no effect on six other TRP channels”.
For `O=S(=O)(Nc1ccccc1N1CCCCC1)c1ccc(Cl)s1` the same measures were 1 and “active; no effect on six other TRP channels”.
